From PubChem BioAssay
Compounds with a hit are over-represented: about 1.2% of the library has one in this group of screens.
Avidin bead fluor – green autofluorescence of compounds with avidin beads – biophysical, 488/530 nm, flow cytometry, artefact control, profiling panel. fluorescence (KMESF) at 10 µM. 220,000 compounds, 0.38% hits. compound fluorescence 488/530 nm; active compounds read high; in the data active = fluorescence above about 47
RGS7-Gao – RGS7-Galphao binding modulators, primary screen, biochemical, multiplexed bead flow cytometry; binding response (% of control), % at 10 µM; 220,000 compounds, 0.35% hits; Guanine nucleotide-binding protein G(o) subunit alpha (Homo sapiens), P09471; actives lie on both sides; in the data active = binding response below about 49% or above about 150%; inconclusive = no clear call, values can overlap the other calls; inactive = in between;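 note: fluorescent Galphao held in activated GDP-AlF4 state binding bead-coupled RGS7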
RGS4-Gao reg – modulators of RGS4 binding to Galphao, primary screen, biochemical, multiplexed bead flow cytometry; actives lie on both sides; binding response (% of control), % at 10 µM; 220,000 compounds, 0.33% hits; Guanine nucleotide-binding protein G(o) subunit alpha (Homo sapiens), P09471; in the data active = binding response below about 49% or above about 150%; inactive = in between;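 note: fluorescent Galphao activated with aluminum fluoride binding bead-coupled RGS4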
RGS8-Gao reg – RGS8-Galphao binding modulators, primary screen, biochemical, multiplexed bead flow cytometry; Guanine nucleotide-binding protein G(o) subunit alpha (Homo sapiens), P09471; 220,000 compounds, 0.34% hits; actives lie on both sides; response (percent of control binding), % at 10 µM; in the data active = response below about 60% or above about 140%; inactive = in between;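 note: Galphao activated as the GDP aluminium fluoride complex binding bead-coupled RGS8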
RGS16-Gao HTS – modulators of RGS16 binding to Galphao, primary screen, biochemical, human proteins, multiplexed bead flow cytometry | Regulator of G-protein signaling 16 (Homo sapiens) + Guanine nucleotide-binding protein … | bead-based flow cytometry RGS16-Galphao binding, fluorescence; actives lie on both sides | binding response (% of control), % at 10 µM | 220,000 compounds, 0.38% hits | AID 1441, 2008;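 note: Galphao activated by GDP with aluminum fluoride before binding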
GSH bead fluor – compound fluorescence on glutathione beads, profiling panel, artefact control, biophysical, 488/530 nm, flow cytometry; GSH beads flow cytometry, compound fluorescence 488/530 nm; active compounds read high; fluorescence (KMESF) at 10 µM; 190,000 compounds, 0.25% hits; in the data active = fluorescence above about 89;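 note: glutathione beads carrying GST-tagged Bcl family fusion proteins plus one bare bead set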
RGS-Gao – modulators of RGS–Galpha-o binding, primary screen, biochemical, multiplexed beads, flow cytometry, RGS4/7/8/16/19. shares compounds with RGS16-Gao HTS. multiplexed bead flow cytometry. RGS4–Galpha-o binding response, % at 10 µM. 1,600 compounds, 99% hits. AID 1504, 2009;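 note: fluorescently labeled Galpha-o bound to GDP with aluminium fluoride binding biotinylated RGS beads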
Target sequence (P09471 whole entry, looked up): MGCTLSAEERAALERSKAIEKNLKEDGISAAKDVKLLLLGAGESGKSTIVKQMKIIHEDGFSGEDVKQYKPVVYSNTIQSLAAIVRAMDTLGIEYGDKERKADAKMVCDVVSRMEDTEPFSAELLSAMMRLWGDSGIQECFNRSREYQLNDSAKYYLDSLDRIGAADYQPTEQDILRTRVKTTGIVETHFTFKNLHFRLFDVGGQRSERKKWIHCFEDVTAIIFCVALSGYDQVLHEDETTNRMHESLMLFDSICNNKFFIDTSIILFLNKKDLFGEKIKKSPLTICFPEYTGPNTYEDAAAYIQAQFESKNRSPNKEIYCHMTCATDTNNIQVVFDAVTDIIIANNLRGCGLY
Target sequence (P49798 whole entry, looked up): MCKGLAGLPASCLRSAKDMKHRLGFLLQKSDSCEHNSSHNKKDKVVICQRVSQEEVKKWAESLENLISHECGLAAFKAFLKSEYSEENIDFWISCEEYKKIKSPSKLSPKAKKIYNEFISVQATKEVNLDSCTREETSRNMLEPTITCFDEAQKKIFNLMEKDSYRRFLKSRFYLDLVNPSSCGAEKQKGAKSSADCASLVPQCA
Avidin counter – disruption of biotin probe capture by avidin, counter-screen for RGS protein interaction modulators, biochemical, flow cytometry, bead-based | shares compounds with RGS16-Gao HTS | streptavidin beads, fluorescein-biotin binding | 1,700 tested, under 10 active | inhibition, % at 10 µM;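 active = inhibition above 50%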;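 note: median green fluorescence of gated singlet beads compared with DMSO control wells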
RGS8-Gao confirm – RGS8-Galphao binding modulators, confirmation, biochemical, multiplexed bead flow cytometry, single concentration; shares compounds with RGS16-Gao HTS; bead-based flow cytometry RGS8-Galphao binding, fluorescence; actives lie on both sides; binding response (% of control), % at 10 µM; 1,700 compounds, 3% hits; AID 1836, 2009; in the data active = binding response below about 72% or above about 130%; inactive = in between;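 note: Galphao activated as GDP AlF4 complex before binding bead RGS8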
RGS7-Gao confirm – RGS7-Galphao binding modulators, confirmation, biochemical, multiplexed bead flow cytometry, single concentration; 1,700 compounds, 7.8% hits; response (percent of control binding), % at 10 µM; shares compounds with RGS16-Gao HTS; bead-based flow cytometry RGS7-Galphao binding; actives lie on both sides; in the data active = response below about 75% or above about 130%; inactive = in between;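 note: fluorescent Galphao activated with GDP and aluminum fluoride binding bead-coupled RGS7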
RGS16-Gao single – modulators of RGS16-Galphao protein binding, confirmation, biochemical, single concentration, multiplexed bead flow cytometry; shares compounds with RGS16-Gao HTS; bead-based flow cytometry; actives lie on both sides; response (% of control binding), % at 10 µM; 1,700 compounds, 4% hits; AID 1838, 2009; in the data active = response below about 74% or above about 130%; inactive = in between;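 note: Galphao activated as the GDP aluminium fluoride complex binding bead-coupled RGS16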
RGS4-Gao single – modulators of RGS4-Galphao protein binding, confirmation, biochemical, single concentration, multiplexed bead flow cytometry | shares compounds with RGS16-Gao HTS | actives lie on both sides | binding response (% of control), % at 10 µM | 1,700 compounds, 4% hits; in the data active = binding response below about 74% or above about 130%; inactive = in between
RGS19-Gao conf – regulators of RGS19-Galphao binding, confirmation, biochemical, single point, multiplexed bead flow cytometry; bead-based flow cytometry RGS19-Galphao binding; actives lie on both sides; shares compounds with RGS16-Gao HTS; 1,700 compounds, 5% hits; response (percent of control binding), % at 10 µM; in the data active = response below about 50% or above about 160%; inactive = in between
Hits are given with their value; - = inactive; ? = inconclusive; . = no result given; [ ] = remark or other dose. Unless noted, the rule behind the calls is not given here.

SMILES | Avidin bead fluor | RGS7-Gao | RGS4-Gao reg | RGS8-Gao reg | RGS16-Gao HTS | GSH bead fluor | RGS-Gao | Avidin counter | RGS8-Gao confirm | RGS7-Gao confirm | RGS16-Gao single | RGS4-Gao single | RGS19-Gao conf
C=CCNCCCOc1ccc(C)cc1Br | - | - | - | - | 24 | - | 90 | - | - | - | - | - | -
Cn1c(CSCc2ccc(Cl)cc2)nnc1SCC(=O)Nc1nc2ccccc2s1 | . | . | . | . | . | - | . | - | - | - | - | - | -
Cc1ccc(N2CN=c3s/c(=C\c4ccccn4)c(=O)n3C2)cc1 | - | 48 | - | 60 | - | - | 51 | - | - | - | - | - | -
O=S(=O)(NCCNS(=O)(=O)c1ccc(F)cc1)c1ccc(F)cc1 | - | - | - | - | - | - | . | . | . | . | . | . | .
CC(=O)c1cccc(NC(=O)NCc2cccnc2)c1 | . | . | . | . | . | - | . | - | - | - | - | - | -
Cc1ccc(C(=O)Nc2ccccc2NC(=O)c2ccc(C)o2)o1 | - | - | - | 60 | - | 240 | 55 | - | - | - | - | - | -
COc1ccc(/C=C(/C(=O)c2ccc(Cl)cc2Cl)n2cncn2)cc1 | - | - | - | - | - | - | . | . | . | . | . | . | .
CC(C)(O)C1=NOC(c2ccccc2)C1 (stereo not given) | 200 | 337.9[activator] | - | - | - | - | 132.9 | - | - | - | - | - | -
CCCN1C(=O)C2(SC(NC(C)=O)=NN2C(C)=O)c2cc(C)cc(C)c21 (stereo not given) | - | ? | - | - | - | . | . | - | - | - | - | - | -
COc1ccc(-c2ccc(SCC(=O)N3CCCC3)nn2)cc1OC | - | - | - | - | - | - | . | . | . | . | . | . | .
O=C(NCCc1c[nH]c2ccccc12)c1cnccn1 | - | - | - | - | - | - | . | . | . | . | . | . | .
COc1ccc(NC(=S)N2CCN(CCN3C(=O)c4cccc5cccc(c45)C3=O)CC2)cc1 | - | ? | - | - | - | - | . | . | . | . | . | . | .
COc1ccc(C(=O)Nc2ccc(-c3cn4ccsc4n3)cc2)cc1S(=O)(=O)N1CCOCC1 | . | -7.2 | -46 | 17 | -56 | - | . | - | - | - | - | - | -
CC1CCC(NC(=O)CN(C)S(=O)(=O)c2cccc3cccnc23)CC1 (stereo not given) | - | ? | 26 | 33 | 19 | . | . | - | - | - | - | - | -
